Assay outcomes from PubChem BioAssay.
LASV entry inh – inhibitors of Lassa virus binding or cell entry; Lassa virus pseudotype entry inhibition, cell reporter; Potency, µM (top dose mostly 37.9 µM), for inactives: at the top dose activity change, negative = inhibition, hits mostly inhibitors; 1.2% of 300,000 active; calls by dose curve; tested in HEK293 cells; further: potency means the concentration at half of the fitted maximal effect; nearly all actives have a fitted effect of over 50% in size
MARV entry inh – inhibitors of Marburg virus binding or cell entry; Marburg virus pseudotyped entry inhibition, cell reporter; 1.8% of 300,000 active; Potency, µM (top dose mostly 37.8 µM), without a hit: at the top dose activity change, negative = inhibition, hits mostly inhibitors; calls by dose curve; tested in HEK293 cells; further: potency means the concentration at half of the fitted maximal effect
HCV inh – blocks hepatitis C virus; Huh7.5.1 HCVcc-Cre infection, luciferase reporter, 44 h; Potency, µM (titrated, usually from 41.8 µM), for the others: at the top dose activity change, negative = inhibition, hits mostly inhibitors; 3.4% of 340,000 active; AID 651820; active means well fitted inhibition curve with a large enough effect; inconclusive means small, poorly fitted or top-dose-only effect, or another doubt; inactive means no such curve, though single readings can be large or run the other way; further: potency means the concentration at half of the fitted maximal effect
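Seed cells (1,000/well) for 4 h; treat with compound and infect with HCVcc-Cre, moi about 0.5. Incubate 44 h, then detect luciferase activity.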
HCMV inh – inhibitors of human cytomegalovirus; HFF cells, HCMV-luciferase reporter, 72 h; active compounds read low; activity change, negative = inhibition, % at 57.5 µM; 4.5% of 410,000 active; in the data active means activity change below about -60%; inconclusive means no clear call, values can overlap the other calls; inactive means above about -39%
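Cell-based, HFFs, 1000 cells/well, 16 h 37C; cpds in DMSO + HCMV-luc, MOI 1 PFU/cell; 72 h 37C; OneGlo luminescence after 5 min RT; norm. to buffer vs Salinomycin 10uM.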
FMDV antiviral – blocks foot and mouth disease virus | FMDV antiviral cell-based qHTS | Potency, µM (titrated, usually from 57.9 µM), for the others: top-dose activity change, negative = inhibition, usual class: inhibitors | 1.2% of 410,000 active | AID 1159524; calls by dose curve; tested in HEK293T cells; further: read-out not given here; potency means the concentration at half of the fitted maximal effect; nearly all actives have a fitted effect of over 45% in size
Starred values were filed as active, the others as inactive; ? = inconclusive; . = not tested or not shown; ! = not active in a repeat; [ ] = remark or other dose. Sampled rows, rich in hits. Any-hit rate of the full collection: about 7.9%. On the % scale 0 is the no-effect control and ±100 the full control effect.

SMILES	LASV entry inh	MARV entry inh	HCV inh	HCMV inh	FMDV antiviral
CCc1ccc2nc(SCC(=O)N3CC(=O)Nc4ccccc43)c(C#N)cc2c1	-3.5%	?	4.47µM*	39.9	-14.7%
COc1ccc(-c2cc(C(=O)OCC(=O)N(C)C3CCS(=O)(=O)C3)c3ccccc3n2)cc1OC (stereo not given)	?	?	3.16µM*	-23.0	-14.8%
O=c1[nH]c(=O)n(C2OC(CO)C(O)C2O)cc1N1CCOCC1 (stereo not given)	-10.5%	5.9%	17.5%	-26.0	-11.1%
CCOc1cc(-c2cc(-c3ccc(C)cc3)nc(N)c2C#N)ccc1O	?	?	25.1µM*	12.6	?
Cc1c(Cl)cccc1NC(=O)CCC(=O)NNC(=O)c1ccccc1	2.1%	8.4%	-1.5%	-12.1	-14.1%
O=[N+]([O-])c1ccc(-c2nc(C(Cl)Cl)c3ccccc3n2)cc1	?	?	2µM*	-102.4*	-11.9%
COc1ccc(NC(=O)c2ccccc2SC)cc1OC	11.6%	10.3%	-8.2%	9.9	29.7%
COc1cc(Cl)c(C)cc1NC(=O)CCn1cnc2onc(-c3ccc(F)cc3)c2c1=O	-8.8%[46.1 µM]	.	.	-10.8	0.0%
COc1cccc(Nc2ccc3cc(S(=O)(=O)N4CCC(C)CC4)ccc3n2)c1	-28.5%[46.1 µM]	.	.	-86.7*	-15.0%
Cc1ccc(C)c(N2CCN(C(=O)CC3Sc4ccccc4NC3=O)CC2)c1 (stereo not given)	?	?	10µM*	-25.8	?
Cc1cc(C(=O)CSc2nnnn2-c2ccc(O)cc2)c(C)n1Cc1ccc2c(c1)OCO2	?	13.4%	?	-4.6	?
Cc1cnc(-n2ncc(C(=O)NCCc3ccccn3)c2C)nc1-c1ccc(F)cc1	.	.	.	.	-0.6%
O=C1C(Cl)=C(NCc2ccco2)C(=O)c2ccccc21	-9.8%[46.1 µM]	?	8.91µM*	-85.7*	-18.4%
Cc1cc(C)c2nc(NNC(=O)c3cc(-c4cccs4)nc4ccccc34)sc2c1	?	?	10µM*	-20.5	?
O=C(NCc1cccc(Cl)c1)C1CCN(S(=O)(=O)c2ccc(F)cc2)CC1	.	.	15.1%	-36.7	17.0%
CC(C)NC(=O)c1nnc2n1CCN(Cc1cccc3c1OCO3)C2	.	.	.	-12.8	.
COC(=O)/C=C1/N/C(=N\c2nc(C)cc(C)n2)N(c2cccc(C)c2)C1=O	?	-2.2%	4.8%	?	28.2µM*
CCCCCC(=O)N1C[C@@H](O)[C@H](n2cc(-c3ccc(F)cc3)nn2)C[C@H]1c1ccc(C)cc1	8.6%[46.1 µM]	.	.	.	.
Clc1ccc2oc(-c3ccccc3)cc(=NCCCN3CCOCC3)c2c1	.	?	?	6.8	20.8%
COCCn1c(C)cc(O)c(C(c2ccc(OC)cc2)N2CCN(c3ccccc3)CC2)c1=O (stereo not given)	2.6%[46.1 µM]	.	.	-12.2	-20.9%
COC(CNC(=O)C1CCCN1C(=O)OCc1ccccc1)OC (stereo not given)	15.4%[46.1 µM]	?	7.1%	-4.6	-7.1%
CCOC(=O)[C@]12Cc3ccccc3[C@H]1N(CCC(=O)OC)C(=O)c1ccccc12	.	.	.	-97.8*	?
CCN(CC)c1ccc(/C=N/NC(=O)c2ccc([N+](=O)[O-])cc2)cc1	.	.	-27.5%	60.1	9.5%
O=C(Nc1cccc(Oc2ccc3c(c2)C(=O)NC3=O)c1)c1ccco1	7.9%	-0.3%	23.9%	5.7	.
O=C(Nc1nnc(-c2ccc(F)cc2)o1)c1ccc(S(=O)(=O)N2CCOCC2)cc1	?	7.94µM*	-15.6%	.	-14.1%
SMILES	LASV entry inh	MARV entry inh	HCV inh	HCMV inh	FMDV antiviral
Cc1[nH]c2ccccc2c1C(=O)CNc1nccs1	15.4%	15.4%	22.4µM*	25.8	-2.7%
O=C(CCCN1C(=O)c2cccc3cccc(c23)C1=O)N1CCN(c2ccccc2O)CC1	7.94µM*	?	-20.0%	2.3	-22.7%
Cn1c(NC2CCCCC2)cc(=O)n(C)c1=O	13.6%	-11.4%	4.1%	11.4	3.3%
CCc1ccc(-c2cc(C)no2)cc1S(=O)(=O)NCc1ccccc1OC	.	.	-21.8%	4.7	50.4%
O=C1c2ccccc2-c2onc3ccc(NCc4ccco4)c1c23	-24.1%	?	10µM*	.	?
CN(Cc1ccccc1)c1nc(N)c([N+](=O)[O-])c(Nc2cccc(F)c2)n1	-23.8%	-5.8%	11.2µM*	43.7	-19.6%
Cc1cc(C)c(NC(=O)CCCN2CCCC2)c(C)c1	-1.2%[46.1 µM]	2.3%[46.1 µM]	8.3%	-67.2*	-2.5%
N#C/C(=C\c1cn(-c2ccccc2)nc1-c1ccccc1)S(=O)(=O)c1ccccc1	8.3%	9.8%	5.8%	10.7	14.0%
COc1ccc(-c2nc(CSCC(=O)N3CCN(c4ccccc4F)CC3)c(C)o2)cc1	-28.0%[46.1 µM]	?	.	?	31.6µM*
CCN(CC)S(=O)(=O)c1cccc(-c2nnc(SCCCC(=O)c3ccc(F)cc3)o2)c1	?	20.6µM*!	?	-38.2	?
Nc1ccc(N2CCN(c3ccc(F)cc3)CC2)cc1	?	3.3%[46.1 µM]	0.8%	-60.3*	-4.5%
COCC(C)NC(=O)C1CC(=O)N(CCc2ccc(F)cc2)C1 (stereo not given)	.	.	.	-1.6	-16.1%
